# Measured values reported in PubChem BioAssay.
# Where “and” joins values, the source holds several entries; their conditions need not be identical. Equal entries are not always repeated. Calls of active or inactive are those of the source.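 How the source made its calls, unless noted: active means thallium flux through the channel raised or lowered by more than 3 SD from vehicle-only wells, actives on both sides; inactive means the rest.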 Non-standard residues stand in square brackets, D forms with d. Residues, ends and D or L forms follow the SMILES beside them. pGlu = O=C1CC[C@@H](C(=O)O)N1; Thz = O=C(O)[C@@H]1CSCN1
# Tests used:
# [1] = P. berghei load reduction in hepatocytes – cell-based, HepG2, luciferase luminescence, HepG2 viability, primary screen (AID 624349; in the data active means parasite load remaining mostly below about 12%, no sharp cut-off; inactive means mostly above about 10%;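 further: 100% = mean of DMSO negative control wells on the same plate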); details: P. berghei liver stage in HepG2, luciferase luminescence, concentration not given here; parasite load remaining: stronger effect = lower value; viability: measured here: HepG2 viability without parasites
# [2] = signal quenchers or enhancers, Cy5 substrate/SSB – biochemical, NIH Clinical Collection, E. coli SSB, artefact control for HCV NS3 helicase inhibitor project (AID 743268; call rule not given here); details: Cy5-oligo bound E. coli SSB, fluorescence interference
# [3] = system: Hepatitis C virus NS3 helicase; assay: blockers of NS3h binding to DNA – biochemical, fluorescence polarization, NIH Clinical Collection, primary screen (AID 743270; call rule not given here); details: NS3 helicase binding to Cy5-dT15 DNA, stronger effect = higher value, concentration not given here
# [4] = target: Single-stranded DNA-binding protein (Escherichia coli (strain K12)) (UniProt P0AGE0); assay: SSB-ssDNA binding inhibitors – biochemical, fluorescence polarization, NIH Clinical Collection, counter-screen for HCV NS3 helicase inhibitor project (AID 743271; in the data active means inhibition above about 28%); details: E. coli SSB-DNA binding, stronger effect = higher value, concentration not given here
# [5] = compounds distorting NS3 helicase fluorescence signal – biochemical, NIH Clinical Collection, artefact control for HCV NS3 helicase inhibitor project (AID 743272; call rule not given here;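 further: HCV NS3 helicase with a Cy5 labelled single stranded DNA probe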); details: fluorescence interference counterscreen, HCV NS3 helicase assay; stronger effect = lower value
# [6] = modulation of C. elegans fzo-1 (AID 1259413; call rule not given here;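 further: fzo-1 mutant C. elegans worms in liquid wells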); details: C. elegans fzo-1 modulator screen, mean read-out; stronger effect = higher value
# [7] = EMT-state selective cytotoxicity in co-culture – imaging, PC-3E GFP, TEM4-18 mCherry, primary screen (AID 1345086;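 active means compounds killing one labelled cell type while sparing the other, by normalised counts and ratio limits, not self-fluorescent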;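 on all read-outs here: cells exposed to compound for 72 h before imaging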;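 on red/green cell ratio (normalised): normalised mesenchymal count divided by normalised epithelial count so high means epithelial killing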); details: PC-3E GFP / TEM4-18 mCherry co-culture, imaging cell counts, at 1 µM; for red/green cell ratio (normalised): actives lie on both sides, counts scaled to control wells, 1 = unselective
# [8] = viability loss with induced miR-34 in A549 – imaging, A549 dox-inducible miR-34, nuclei and caspase counts, primary screen (AID 1347080;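 active means compounds whose cell count with miR-34 switched on is under 0.7 times the count with it off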); details: A549 miR-34 inducible, Hoechst nuclei count, 48 h
# [9] = MELAS cybrid and Rieske KO viability enhancers – cell-based, MELAS cybrids, Rieske KO mouse fibroblasts, CellTiter-Glo, primary screen (AID 1508586;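 active means mean z-score across replicates of 1.96 or higher in either the MELAS or the Rieske mutant cell line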;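 further: z relative to plate mean and SD of compound and empty wells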); details: low glucose
# F380Y = assay: BK channel mutant inhibitors and activators – cell-based, U2OS BacMam, thallium flux, beta subunits, selectivity assay, profiling panel (AID 1259406); details: U2OS BacMam BK variants, at 30 µM;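 further: initial slope of Thallos dye fluorescence rise after thallium is added; log ratio against the mean of 0.3% DMSO vehicle wells on the same plate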
# F380Y/beta1 = assay: as above; details: U2OS BacMam BK variants, at 30 µM
# F380Y/beta2Delta = assay: as above; details: U2OS BacMam BK variants, at 30 µM
# F380Y/beta4 = assay: as above; details: U2OS BacMam BK variants, at 30 µM
# [10] = target: Calcium-activated potassium channel subunit alpha-1 (Homo sapiens) + Leucine-rich repeat-containing protein 26 (Homo sapiens) (UniProt Q12791+Q2I0M4); assay: as above; details: U2OS BacMam BK variants, F380Y/Slo1WT/gamma1, at 30 µM
# Chain of Calcium-activated potassium channel subunit alpha-1 (Homo sapiens) + Leucine-rich repeat-containing protein 26 (Homo sapiens) (Q2I0M4 whole entry, looked up, one chain of several): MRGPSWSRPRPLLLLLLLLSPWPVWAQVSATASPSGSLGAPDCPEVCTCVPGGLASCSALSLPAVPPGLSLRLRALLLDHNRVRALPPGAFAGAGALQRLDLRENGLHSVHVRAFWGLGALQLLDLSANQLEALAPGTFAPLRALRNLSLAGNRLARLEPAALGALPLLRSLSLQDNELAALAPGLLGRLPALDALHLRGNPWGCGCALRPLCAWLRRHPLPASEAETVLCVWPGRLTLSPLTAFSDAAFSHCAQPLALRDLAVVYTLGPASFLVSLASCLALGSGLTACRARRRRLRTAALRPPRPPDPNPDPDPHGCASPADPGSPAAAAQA
# R275C = assay: as above; details: U2OS BacMam BK variants, at 30 µM
# R275C/beta1 = assay: as above; details: U2OS BacMam BK variants, at 30 µM
# R275C/beta2Delta = assay: as above; details: U2OS BacMam BK variants, at 30 µM
# R275C/beta4 = assay: as above; details: U2OS BacMam BK variants, at 30 µM
# R275C/Slo1WT/beta2 = assay: as above; details: U2OS BacMam BK variants, at 30 µM
# [11] = measured here: epithelial PC-3E GFP cell survival
# [12] = measured here: mesenchymal TEM4-18 mCherry cell survival
# [13] = stronger effect = lower value, cell number ratio, induced over uninduced
# [14] = measured here: relative caspase fold change +Dox/-Dox
# [15] = measured here: total cells with miR-34 induction, stronger effect = lower value
# [16] = measured here: total cells without miR-34 induction
# [17] = MELAS cybrid survival, CellTiter-Glo 48 h, stronger effect = higher value
# [18] = Rieske KO mouse fibroblast survival, CellTiter-Glo 72 h
smiles,measurement,setting,value
CN(C)CCOc1ccc(/C(=C(/CCCl)c2ccccc2)c2ccccc2)cc1,parasite load remaining,[1],2.65% (inactive) and 4% (inactive)
same,viability,[1],97.2% and 73.5%
same,fluorescence ratio,[2],0.79 (active)
same,inhibition,[3],-1.97% (inactive)
same,inhibition,[4],20.1% (inactive)
same,fluorescence ratio,[5],0.82 (inactive)
same,mean signal,[6],204 (inactive)
same,red/green cell ratio (normalised),[7],0.97 (inactive)
same,normalised cell number,[7]; [11],1.07
same,normalised cell number,[7]; [12],1.04
same,fold change,[8]; [13],0.93 (inactive) and 0.787 (inactive)
same,fold change,[8]; [14],0.696 and 1.39
same,cell count,[8]; [15],6550 and 5410
same,cell count,[8]; [16],7040 and 6880
same,z-score,[9]; [17],-2.09 (inactive) and -0.316 (inactive)
same,z-score,[9]; [18],-0.803 and -1.13
same,log fold change Tl+ flux,F380Y,0.00227 (inactive)
same,log fold change Tl+ flux,F380Y/beta1,-0.0377 (inactive)
same,log fold change Tl+ flux,F380Y/beta2Delta,0.0156 (inactive)
same,log fold change Tl+ flux,F380Y/beta4,0.0185 (inactive)
same,log fold change Tl+ flux,[10],-0.0413 (inactive)
same,log fold change Tl+ flux,R275C,-0.0555 (inactive)
same,log fold change Tl+ flux,R275C/beta1,0.25 (active)
same,log fold change Tl+ flux,R275C/beta2Delta,-0.123 (active)
same,log fold change Tl+ flux,R275C/beta4,-0.0377 (inactive)
same,log fold change Tl+ flux,R275C/Slo1WT/beta2,-0.045 (inactive)
CN1[C@@H]2CCC[C@H]1CC(NC(=O)c1nn(C)c3ccccc13)C2 (stereo partly drawn),mean signal,[6],239 (inactive)
same,fold change,[8]; [13],0.964 (inactive)
same,fold change,[8]; [14],1.59
same,cell count,[8]; [15],10200
same,cell count,[8]; [16],10600
same,z-score,[9]; [17],0.342 (inactive) and -0.62 (inactive)
same,z-score,[9]; [18],0.00777 and -1.31
same,log fold change Tl+ flux,F380Y,0.0826 (inactive)
same,log fold change Tl+ flux,F380Y/beta1,0.016 (inactive)
same,log fold change Tl+ flux,F380Y/beta2Delta,0.036 (inactive)
same,log fold change Tl+ flux,F380Y/beta4,0.0312 (inactive)
same,log fold change Tl+ flux,[10],0.00528 (inactive)
same,log fold change Tl+ flux,R275C,-0.0264 (inactive)
same,log fold change Tl+ flux,R275C/beta1,0.0105 (inactive)
same,log fold change Tl+ flux,R275C/beta2Delta,0.0242 (inactive)
same,log fold change Tl+ flux,R275C/beta4,0.0148 (inactive)
same,log fold change Tl+ flux,R275C/Slo1WT/beta2,0.0272 (inactive)
CNCC[C@@H](Oc1ccccc1C)c1ccccc1,parasite load remaining,[1],70.5% (inactive)
same,viability,[1],66.2%
same,fluorescence ratio,[2],1.06 (inactive)
same,inhibition,[3],-0.4% (inactive)
same,inhibition,[4],-3.95% (inactive)
same,fluorescence ratio,[5],0.98 (inactive)
same,mean signal,[6],246 (inactive)
same,fold change,[8]; [13],0.908 (inactive)
same,fold change,[8]; [14],1.95
same,cell count,[8]; [15],7910
same,cell count,[8]; [16],8710
same,z-score,[9]; [17],-1.06 (inactive)
same,z-score,[9]; [18],-0.171
same,log fold change Tl+ flux,F380Y,0.0847 (inactive)
same,log fold change Tl+ flux,F380Y/beta1,-0.000881 (inactive)
same,log fold change Tl+ flux,F380Y/beta2Delta,0.0334 (inactive)
same,log fold change Tl+ flux,F380Y/beta4,0.0851 (inactive)
same,log fold change Tl+ flux,[10],-0.0181 (inactive)
same,log fold change Tl+ flux,R275C,-0.0128 (inactive)
same,log fold change Tl+ flux,R275C/beta1,0.0385 (inactive)
same,log fold change Tl+ flux,R275C/beta2Delta,0.125 (active)
same,log fold change Tl+ flux,R275C/beta4,0.0404 (inactive)
same,log fold change Tl+ flux,R275C/Slo1WT/beta2,-0.0597 (inactive)
O=C1CC[C@@H](C(=O)N2CSC[C@H]2C(=O)O)N1 ([pGlu]-[Thz]-OH),parasite load remaining,[1],123% (inactive)
same,viability,[1],115%
same,fluorescence ratio,[2],1 (inactive)
same,inhibition,[3],5.94% (inactive)
same,inhibition,[4],3.75% (inactive)
same,fluorescence ratio,[5],0.96 (inactive)
same,mean signal,[6],225 (inactive)
same,red/green cell ratio (normalised),[7],0.96 (inactive)
same,normalised cell number,[7]; [11],0.97
same,normalised cell number,[7]; [12],0.93
same,z-score,[9]; [17],0.585 (inactive)
same,z-score,[9]; [18],-0.48
same,log fold change Tl+ flux,F380Y,-0.0365 (inactive)
same,log fold change Tl+ flux,F380Y/beta1,0.0192 (inactive)
same,log fold change Tl+ flux,F380Y/beta2Delta,0.00122 (inactive)
same,log fold change Tl+ flux,F380Y/beta4,0.0189 (inactive)
same,log fold change Tl+ flux,[10],-0.0423 (inactive)
same,log fold change Tl+ flux,R275C,-0.0391 (inactive)
same,log fold change Tl+ flux,R275C/beta1,-0.0174 (inactive)
same,log fold change Tl+ flux,R275C/beta2Delta,-0.0226 (inactive)
same,log fold change Tl+ flux,R275C/beta4,-0.00158 (inactive)
same,log fold change Tl+ flux,R275C/Slo1WT/beta2,-0.0454 (inactive)
